Experiment [1] has as its target Glucocorticoid receptor (Homo sapiens) (UniProt P04150). The experiment in a line: qHTS assay for small molecule agonists of glucocorticoid receptor signaling (AID 588532; active means well fitted curve in the direction sought with a large enough effect in the signal ratio, with a control signal flat; the % refers to the signal ratio;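 further: 100% = dexamethasone at 0.1 µM and 0% = DMSO only wells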). The note with it: HeLa MMTV-bla, beta-lactamase ratio, agonist, 18 h; stronger effect = higher value; percent of dexamethasone control, DMSO zero. The gist of the method:
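MMTV-bla HeLa beta-lactamase reporter cells in 1% charcoal/dextran FBS medium, compounds up to 92 uM for 18 h at 37 C, CCF4 readout; normalized to 0.1 uM dexamethasone (100%), EC50 and efficacy from Hill fits.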

The target is the same in experiment [2]. The experiment in a line: qHTS assay for small molecule antagonists of glucocorticoid receptor signaling (AID 588533; active means well fitted inhibition curve with a large enough effect in the signal ratio, with a control signal flat, not every such curve was filed as active; the % refers to the signal ratio;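 further: cells stimulated with 2 nM dexamethasone as agonist; on the % scale 0 is the no-effect control and ±100 the full control effect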). To be noted: HeLa MMTV-bla, GRE beta-lactamase ratio, antagonist mode, 18 h; series mostly up to 76.8 µM. The method, boiled down: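 Antagonist-mode qHTS: compound titrations added to GRE-bla HeLa cells, then dexamethasone 2 nM final; 18 h, 37 C. CCF4 FRET fluorescence normalized to dexamethasone and DMSO; IC50 from Hill fit.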

The nature of experiment [3]: qHTS assay for small molecule antagonists of peroxisome proliferator-activated receptor delta signaling (AID 588535).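 Further: cells co-treated with a PPAR-delta agonist as stimulator during compound exposure.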 The note with it: HEK293T PPARd-UAS-bla, beta-lactamase FRET ratio, 18 h; 460 nm channel. The gist of the method: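 Beta-lactamase reporter read-out (405 nm excitation, 460/530 nm emission) after CCF4 loading for 2 hrs at RT. HEK293T PPAR-delta-UAS-bla cells, 2% charcoal/dextran FBS, compounds for 18 hrs at 37 C. Hill fit gave IC50 and efficacy.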

For experiment [4], the target named is Peroxisome proliferator-activated receptor gamma (Homo sapiens) (UniProt P37231). The experiment can be described thus: qHTS assay for small molecule agonists of peroxisome proliferator-activated receptor gamma signaling (AID 588536; active means well fitted curve in the direction sought with a large enough effect in the signal ratio, with a control signal flat, not every such curve was filed as active; the % refers to the signal ratio;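 further: 0% = DMSO basal wells and 100% = rosiglitazone at 2 µM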). The note with it: HEK293 PPARg-UAS-bla, beta-lactamase ratio, 16 h, percent of rosiglitazone response, DMSO as zero; series mostly up to 76.7 µM. The method, boiled down: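 Cells were plated and held 6–6.5 h at 37 C, then compounds were added as a titration series. After a further 16 h, CCF4 dye was loaded for 2 h at room temperature and emission at 460/530 nm recorded.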
Chain of Peroxisome proliferator-activated receptor gamma (Homo sapiens) (P37231 whole entry, looked up): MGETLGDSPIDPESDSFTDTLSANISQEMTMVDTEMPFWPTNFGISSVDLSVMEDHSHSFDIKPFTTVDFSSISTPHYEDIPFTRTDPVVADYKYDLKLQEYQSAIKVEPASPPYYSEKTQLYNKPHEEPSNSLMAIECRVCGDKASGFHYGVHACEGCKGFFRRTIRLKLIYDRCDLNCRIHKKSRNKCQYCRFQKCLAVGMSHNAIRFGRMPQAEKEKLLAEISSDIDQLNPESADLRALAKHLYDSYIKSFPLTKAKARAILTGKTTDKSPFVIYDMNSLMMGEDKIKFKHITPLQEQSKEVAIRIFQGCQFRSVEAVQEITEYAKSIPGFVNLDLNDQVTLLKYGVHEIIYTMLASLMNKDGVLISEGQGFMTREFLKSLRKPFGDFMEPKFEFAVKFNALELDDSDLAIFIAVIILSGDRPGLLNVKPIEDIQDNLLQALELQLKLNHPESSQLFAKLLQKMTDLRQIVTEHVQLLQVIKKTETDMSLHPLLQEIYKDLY

Experiment [5] has the same target. The experiment can be described thus: qHTS assay for small molecule antagonists of peroxisome proliferator-activated receptor gamma signaling (AID 588537; active means well fitted inhibition curve with a large enough effect in the signal ratio, with a control signal flat, not every such curve was filed as active; the % refers to the signal ratio;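 further: reporter cells co-stimulated with 50 nM rosiglitazone agonist during compound treatment; % of control where 0% means no effect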). The note with it: HEK293 PPARg-UAS-bla, beta-lactamase ratio, antagonist mode; series mostly up to 76.8 µM. The gist of the method:
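Read-out: CCF4 fluorescence (ex 405, em 460/530 nm) after 2 h at RT. Cells were HEK293 carrying a UAS-bla reporter and treated 16 h at 37 C with compound plus rosiglitazone (50 nM final). Normalized to rosiglitazone and DMSO.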

The target of experiment [6] is Vitamin D3 receptor (Homo sapiens) (UniProt P11473). The experiment in a line: qHTS assay for small molecule agonists of vitamin D receptor signaling (AID 588543; calls by dose curve;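 further: 0% = DMSO basal and 100% = reference agonist control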). To be noted: HEK293T VDR-UAS-bla, beta-lactamase ratio, 16 h; series mostly up to 76.8 µM. The method, boiled down:
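Reporter cells (HEK293T, VDR-UAS-bla) were seeded in medium with 2% charcoal-stripped serum and incubated 5 h, then compounds in concentration series were added for 16 h at 37 °C. Stimulation was scaled between DMSO basal and 50 nM 1α,25-dihydroxyvitamin D3.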

Experiment [7] can be described thus: qHTS assay for small molecule agonists of retinoid X receptor alpha signaling (AID 588544). The note with it: HEK293T RXRa-UAS-bla, beta-lactamase reporter, 18 h; 530 nm emission.
Experiment [8] concerns the target Thyroid hormone receptor beta (Homo sapiens) (UniProt P10828). The experiment can be described thus: qHTS assay for small molecule agonists of thyroid hormone receptor beta signaling (AID 588545; calls by dose curve). To be noted: TR-UAS-bla GripTite HEK 293, beta-lactamase ratio, agonist mode, 18 h; series mostly up to 76.7 µM. The method, boiled down: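 Agonist activity was read as beta-lactamase CCF4 fluorescence (405 ex, 460/530 em), scaled between DMSO (0%) and 10 nM T3 (100%), then Hill-fitted for EC50 and efficacy. HEK 293 TR-UAS-bla cells in 2% charcoal/dextran FBS medium were exposed 18 h at 37 C.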

Experiment [9] in a line: qHTS assay for small molecule activators of the p53 signaling pathway (AID 651743; active means well fitted activation curve with a large enough effect in the signal ratio, not every such curve was filed as active; the % refers to the signal ratio; further: % of control where 0% means no effect). The note with it: HCT-116 p53RE-bla, beta-lactamase FRET ratio, 16 h; activation: stronger effect = higher value. The method, boiled down: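 Reporter: beta-lactamase driven by p53 response elements, stably integrated in HCT-116 cells. Cells seeded at 4,000/well, 5 h preincubation, compound (DMSO) 16 h at 37 C; B/G FRET substrate 2 h RT; fluorescence intensity read.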

Experiment [10] is described as follows: qHTS assay for environmental chemicals that activate the Aryl hydrocarbon Receptor (AhR) signaling pathway (AID 651777). Further: % of control where 0% means no effect; nearly all actives have a fitted effect of over 15% in size. The note with it: 1A2-DRE human hepatoma cells, luciferase, 24 h; activation: stronger effect = higher value. The method, boiled down: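 Human hepatoma 1A2-DRE cells, stably carrying a dioxin response element and CYP1A2 promoter driving luciferase, were exposed to compounds for 24 hr at 37 C and 5% CO2. Luciferase signal was then read after 30 min One-Glo at room temperature.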

The target of experiment [11] is Peroxisome proliferator-activated receptor alpha (Homo sapiens) (UniProt Q07869). The experiment in a line: qHTS assay for small molecule agonists of the peroxisome proliferator-activated receptor alpha (PPARalpha) signaling pathway (AID 651778). Further: % of control where 0% means no effect. The note with it: PathHunter PPARalpha complementation, chemiluminescence, 6 h; max response: stronger effect = higher value. The method, boiled down:
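Enzyme-fragment complementation assay in which ligand-bound PPARalpha translocates and forms an active enzyme that generates chemiluminescence. Cells were plated overnight, exposed to compound for 6 hr at 37 C, and then given detection reagent for 60 min at room temperature.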

The nature of experiment [12]: qHTS assay for small molecule agonists of the antioxidant response element (ARE) signaling pathway measured by Nrf2-dependant transcriptional activity (AID 720636; active means well fitted curve in the direction sought with a large enough effect in the repeat runs; an effect the other way counts as inactive or inconclusive; further: % of control where 0% means no effect). To be noted: ARE-luc HepG2, Nrf2 luciferase reporter, 16 h; series mostly up to 92.4 µM. The gist of the method: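 ARE-luc HepG2 cells carrying an Nrf2-responsive luciferase reporter were plated in medium with 1% dialyzed FBS, left 6 hr at 37 C to attach, then exposed to compound for 16 hr. Luciferase luminescence was read after ONE-Glo addition.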

Experiment [13] in a line: qHTS assay for small molecule agonists of the antioxidant response element (ARE) signaling pathway measured by Nrf2-dependant transcriptional activity - cell viability counter screen (AID 720653; active means well fitted curve in the direction sought with a large enough effect in the repeat runs; an effect the other way counts as inactive or inconclusive; further: on the % scale 0 is the no-effect control and ±100 the full control effect). The note with it: ARE-bla HepG2 viability, CellTiter-Glo ATP luminescence, 16 h; max response: stronger effect = lower value. The method, boiled down: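 ARE-bla HepG2 cells treated with compounds for 16 h at 37C; this counter screen measures viability as intracellular ATP by CellTiter-Glo luminescence after 30 min at room temperature.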

Experiment [14] can be described thus: qHTS assay for cell viability of HEK293 cells (AID 743288). Further: on the % scale 0 is the no-effect control and ±100 the full control effect; nearly all actives have a fitted effect of over 50% in size. To be noted: ATP luminescence (CellTiter-Glo), 18 h; max response: stronger effect = lower value. The method, boiled down: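 Viable-cell counts were inferred from luciferase-based ATP content in HEK293 cells seeded at 2,000/well, pre-incubated ≥5 h, then dosed with DMSO-solubilised compounds for 18 h at 37 C.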

Experiment [15] can be described thus: qHTS assay for cell viability of the p53RE-bla HCT-116 cell line (AID 743292). Further: on the % scale 0 is the no-effect control and ±100 the full control effect; nearly all actives have a fitted effect of over 55% in size. To be noted: p53RE-bla HCT-116 viability, ATP luminescence, 16 h; series mostly up to 95 µM. The method, boiled down: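 CellSensor p53RE-bla HCT-116 cells, 4,000/well, preincubated 5 h at 37 C, then exposed to compounds in DMSO for 16 h at 37 C. Viability read as CellTiter-Glo luminescence (intracellular ATP) after 30 min at room temperature.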

The target in experiment [16] is Nuclear receptor subfamily 1 group I member 2 (Rattus norvegicus) (UniProt Q9R1A7). The experiment in a line: qHTS assay for small molecule activators of the rat pregnane X receptor (rPXR) signaling pathway (AID 651751; call rule not given here; further: 0% is about no effect). To be noted: rPXR reporter cells, luciferase (One-Glo), 24 h.
Chain of Nuclear receptor subfamily 1 group I member 2 (Rattus norvegicus) (Q9R1A7 whole entry, looked up): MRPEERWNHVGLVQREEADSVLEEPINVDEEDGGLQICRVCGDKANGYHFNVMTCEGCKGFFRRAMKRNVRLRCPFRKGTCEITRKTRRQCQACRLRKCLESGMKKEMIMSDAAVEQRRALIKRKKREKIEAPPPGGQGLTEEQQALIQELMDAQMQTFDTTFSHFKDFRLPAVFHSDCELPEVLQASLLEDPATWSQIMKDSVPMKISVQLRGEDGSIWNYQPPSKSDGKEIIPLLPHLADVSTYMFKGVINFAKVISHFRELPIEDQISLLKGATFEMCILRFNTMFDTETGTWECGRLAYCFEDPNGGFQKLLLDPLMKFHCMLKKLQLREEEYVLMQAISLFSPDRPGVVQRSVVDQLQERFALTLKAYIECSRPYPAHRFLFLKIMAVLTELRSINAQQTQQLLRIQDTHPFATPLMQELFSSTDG
Experiment [17] in a line: qHTS assay for small molecule activators of the human pregnane X receptor (PXR) signaling pathway (AID 720659; call rule not given here; further: 0% is about no effect). The note with it: DPX-2 HepG2 CYP3A4-luciferase, 24 h; series mostly up to 92.3 µM.
Experiment [18] can be described thus: qHTS assay for small molecule antagonists of retinoid X receptor alpha signaling (AID 588546; active means well fitted inhibition curve with a large enough effect in the signal ratio, with a control signal flat, not every such curve was filed as active; the % refers to the signal ratio;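 further: cells stimulated with 9-cis-retinoic acid as agonist; on the % scale 0 is the no-effect control and ±100 the full control effect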). The note with it: HEK293T RXRa-UAS-bla, beta-lactamase ratio, antagonist mode; measured here: W530 green channel, cytotoxicity proxy. The method, boiled down:
(§1)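 Beta-lactamase reporter inhibition, read as CCF4 fluorescence ratio (ex 405, em 460/530 nm) after 2 h at RT. HEK293T UAS-bla cells, 2500/well, were stimulated with 9-cis-RA at 500 or 100 nM final alongside test compound for 18 h at 37 C.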

For experiment [19], the target named is Retinoic acid receptor RXR-alpha (Homo sapiens) (UniProt P19793). The description is as above. To be noted: HEK293T RXRa-UAS-bla, beta-lactamase ratio, antagonist mode. The gist of the method:
as §1

The nature of experiment [20]: qHTS assay for small molecule activators of the nuclear factor-kappa B (NF-kB) signaling pathway (AID 651749; active means well fitted activation curve with a large enough effect in the signal ratio; the % refers to the signal ratio; further: % of control where 0% means no effect). To be noted: NF-kB-bla ME-180 cells, beta-lactamase FRET ratio, 16 h; activation: stronger effect = higher value. The method, boiled down: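 NF-kB-bla ME-180 cells, 2,000/well; 23 nL compound or DMSO pinned; 16 hr, 37C/5% CO2; beta-lactamase FRET read-out.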

Inconclusive results are not listed. Activity calls are given as the source filed them. Unless noted, the call rests on the fitted dose curve; in most records, active means well fitted curve in the direction sought with a large enough effect; inconclusive means small, poorly fitted or top-dose-only effect, or another doubt; inactive means no such curve, though single readings can be large; an effect the other way counts as inactive or inconclusive.

Experimental findings from PubChem BioAssay (NCATS) are described below.

Chain of Vitamin D3 receptor (Homo sapiens) (P11473 whole entry, looked up): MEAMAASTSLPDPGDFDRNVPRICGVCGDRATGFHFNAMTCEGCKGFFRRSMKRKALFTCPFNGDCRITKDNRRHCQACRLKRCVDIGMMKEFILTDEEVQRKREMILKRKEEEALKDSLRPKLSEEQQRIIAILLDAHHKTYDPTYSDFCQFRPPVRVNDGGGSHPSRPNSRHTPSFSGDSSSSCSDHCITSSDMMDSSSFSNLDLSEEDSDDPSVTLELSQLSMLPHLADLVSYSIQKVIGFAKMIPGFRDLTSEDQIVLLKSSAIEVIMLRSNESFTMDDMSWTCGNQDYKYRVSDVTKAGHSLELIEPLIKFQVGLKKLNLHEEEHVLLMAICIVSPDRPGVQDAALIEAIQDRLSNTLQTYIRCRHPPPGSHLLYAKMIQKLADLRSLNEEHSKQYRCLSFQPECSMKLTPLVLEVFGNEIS
Chain of Retinoic acid receptor RXR-alpha (Homo sapiens) (P19793 whole entry, looked up): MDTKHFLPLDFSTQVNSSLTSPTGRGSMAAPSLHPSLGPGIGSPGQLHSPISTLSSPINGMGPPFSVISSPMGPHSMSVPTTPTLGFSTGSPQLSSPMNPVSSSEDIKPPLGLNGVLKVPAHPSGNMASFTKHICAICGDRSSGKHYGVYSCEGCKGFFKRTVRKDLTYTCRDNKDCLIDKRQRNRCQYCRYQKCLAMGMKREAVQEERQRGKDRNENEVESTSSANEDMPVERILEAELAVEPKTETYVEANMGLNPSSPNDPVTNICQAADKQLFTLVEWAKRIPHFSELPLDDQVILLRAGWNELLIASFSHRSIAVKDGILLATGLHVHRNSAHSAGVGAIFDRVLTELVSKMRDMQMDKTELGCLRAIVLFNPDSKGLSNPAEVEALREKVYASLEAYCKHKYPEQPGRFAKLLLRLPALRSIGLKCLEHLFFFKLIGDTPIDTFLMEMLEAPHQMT
Chain of Glucocorticoid receptor (Homo sapiens) (P04150 whole entry, looked up): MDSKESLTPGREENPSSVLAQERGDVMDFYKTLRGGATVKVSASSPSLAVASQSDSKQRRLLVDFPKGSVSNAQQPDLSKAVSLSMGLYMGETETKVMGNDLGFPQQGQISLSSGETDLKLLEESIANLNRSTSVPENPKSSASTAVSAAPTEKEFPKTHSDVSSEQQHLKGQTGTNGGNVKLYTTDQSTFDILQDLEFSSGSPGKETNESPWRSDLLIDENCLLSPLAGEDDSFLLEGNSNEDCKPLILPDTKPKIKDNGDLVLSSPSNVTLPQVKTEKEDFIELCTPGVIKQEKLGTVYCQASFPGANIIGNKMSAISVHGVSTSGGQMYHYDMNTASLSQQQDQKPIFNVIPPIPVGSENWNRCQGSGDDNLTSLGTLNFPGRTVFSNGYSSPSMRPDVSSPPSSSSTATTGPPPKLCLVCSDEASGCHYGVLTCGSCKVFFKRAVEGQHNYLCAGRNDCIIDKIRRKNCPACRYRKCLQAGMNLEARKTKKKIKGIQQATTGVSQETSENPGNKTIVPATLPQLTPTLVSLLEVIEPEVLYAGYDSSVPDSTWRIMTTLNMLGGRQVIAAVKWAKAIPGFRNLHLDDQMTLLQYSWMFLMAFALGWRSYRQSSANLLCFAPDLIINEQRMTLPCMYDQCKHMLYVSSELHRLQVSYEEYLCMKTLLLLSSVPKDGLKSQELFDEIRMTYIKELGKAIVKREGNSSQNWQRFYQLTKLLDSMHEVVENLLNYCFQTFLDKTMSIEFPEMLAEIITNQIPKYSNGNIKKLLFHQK
Chain of Thyroid hormone receptor beta (Homo sapiens) (P10828 whole entry, looked up): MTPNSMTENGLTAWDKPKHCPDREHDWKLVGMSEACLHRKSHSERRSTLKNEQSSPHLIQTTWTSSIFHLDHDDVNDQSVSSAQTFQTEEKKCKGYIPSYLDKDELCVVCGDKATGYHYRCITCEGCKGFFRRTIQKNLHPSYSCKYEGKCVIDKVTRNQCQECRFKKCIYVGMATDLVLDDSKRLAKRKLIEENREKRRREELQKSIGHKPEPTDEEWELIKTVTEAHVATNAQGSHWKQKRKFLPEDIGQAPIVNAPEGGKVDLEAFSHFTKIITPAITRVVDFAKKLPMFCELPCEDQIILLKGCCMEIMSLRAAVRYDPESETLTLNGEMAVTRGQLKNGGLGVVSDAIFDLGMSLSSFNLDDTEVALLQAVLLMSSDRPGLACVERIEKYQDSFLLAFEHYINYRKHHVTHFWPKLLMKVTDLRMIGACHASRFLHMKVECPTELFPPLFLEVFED
Chain of Peroxisome proliferator-activated receptor alpha (Homo sapiens) (Q07869 whole entry, looked up, the tested form may be a part): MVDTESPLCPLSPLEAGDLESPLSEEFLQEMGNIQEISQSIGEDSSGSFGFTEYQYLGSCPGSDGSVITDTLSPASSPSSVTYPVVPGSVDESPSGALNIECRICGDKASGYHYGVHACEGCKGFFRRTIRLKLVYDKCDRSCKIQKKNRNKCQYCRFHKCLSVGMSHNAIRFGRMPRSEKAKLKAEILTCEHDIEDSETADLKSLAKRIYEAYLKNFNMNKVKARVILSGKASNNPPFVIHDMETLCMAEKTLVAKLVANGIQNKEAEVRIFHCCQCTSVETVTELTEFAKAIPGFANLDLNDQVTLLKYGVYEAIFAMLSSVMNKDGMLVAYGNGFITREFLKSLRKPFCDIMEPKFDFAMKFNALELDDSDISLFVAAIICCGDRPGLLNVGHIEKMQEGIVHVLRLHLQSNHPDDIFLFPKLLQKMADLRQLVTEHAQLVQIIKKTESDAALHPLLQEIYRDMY

Take `C=C(C)C(=O)OCC[N+](C)(C)C`: the activation in experiment [1] was -7.03% (inactive); in experiment [9], 0.0876% (inactive); in experiment [10], -2.41% (inactive). Also, the Potency entry in experiment [2], in experiment [5], in experiment [8], in experiment [12] and in experiment [15] was “inactive” throughout. Moreover, the max response in [3] was 8.9%; in [7] it was 7.2%; in [11] it was -2.12% (inactive); in [13] it was 1.93% (inactive); in experiment [14], -15.2% (inactive); in experiment [16], 0.4% (inactive). The result in experiment [4], in experiment [6] and in [17] was inactive.

For `CCOC(=O)C(C)Oc1ccc(Oc2cnc3cc(Cl)ccc3n2)cc1` (centres undefined), the activation in [1] was -6.64% (inactive); in experiment [10], 1.27% (inactive). The outcome in experiment [4], in experiment [6] and in experiment [17] was inactive. Also, the Potency entry in [5] was “inactive”. Further, the max response in experiment [18] was 22.1%; in [19], -14.1% (inactive); in [11] it was 11.2% (inactive); in experiment [13], -11.5% (inactive); in experiment [14], 4.59% (inactive).

With `NC(=O)Cc1cccc2ccccc12`, the activation in experiment [1] is -1.98% (inactive); in experiment [9], 1.36% (inactive); in [10], 4.55% (inactive). Also, the Potency result in experiment [2], in [5], in experiment [12] and in experiment [15] was “inactive” throughout. The max response in [3] was 36.8%; in experiment [7], -2.89%; in experiment [18], 0.786%; in experiment [11], -0.179% (inactive); in experiment [13], -4.7% (inactive); in experiment [14] it was -7.9% (inactive). For the same compound, in experiment [16], the max response is -0.261% (inactive). In addition, the outcome in experiment [4] and in [17] was inactive.

For `CCCCC(CC)COC(=O)/C=C\C(=O)OCC(CC)CCCC` (centres undefined), the activation in [1] is -2.45% (inactive); in [9], -1.03% (inactive); in experiment [20] it was 0.118% (inactive); in [10], 0.172% (inactive). Moreover, the Potency result in [2], in experiment [12] and in experiment [15] was “inactive” each time. In addition, the max response in experiment [3] was 14.1%; in experiment [7], 1.27%; in [18] it was -16.2%; in experiment [11], -0.882% (inactive); in [13], -2.59% (inactive); in experiment [16], -1.19% (inactive). For the same compound, the outcome in experiment [4], in experiment [6] and in [17] was inactive.

For the compound `CN(C)CCOCCN(C)C`, the activation in [1] was 11.4% (inactive); in experiment [9] it was -2.29% (inactive); in [20], 0.657% (inactive); in experiment [10], -2.36% (inactive). Besides, the Potency result in [2], in [5], in experiment [8], in experiment [12] and in experiment [15] was “inactive” throughout. Also, the max response was 2.82% in experiment [3]; 1.75% in [7]; -5.51% in [18]; -8.75% (inactive) in experiment [19]; -0.21% (inactive) in experiment [11]; -2.1% (inactive) in experiment [13]. Besides, the max response was -5.76% (inactive) in experiment [14] and 0.876% (inactive) in [16]. Besides, the outcome in experiment [4], in experiment [6] and in [17] was inactive.

With `CS(C)=O`, the activation in [1] is -5.87% (inactive); in experiment [9], 1.22% (inactive); in experiment [20] it was 0.392% (inactive); in experiment [10], 0.193% (inactive). In addition, the Potency result in experiment [2], in [5], in [8], in [12] and in [15] was “inactive” throughout. Also, the max response in [3] is 23%; in experiment [18], -13.1%; in [19], 10.4% (inactive); in experiment [11] it was 0.892% (inactive); in experiment [13], 16.4% (inactive); in experiment [14] it was 1.99% (inactive). Further, the max response in experiment [16] was 2.97% (inactive). Also, the outcome in experiment [4], in experiment [6] and in experiment [17] was inactive.
